# About 83,000 compounds went through this panel and 20% of them were active in at least one assay; those are over-represented in the sample as a whole.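 A percent growth of 40 corresponds to 60% growth inhibition; 0 means no net growth; -100 means all cells died. Active threshold: below 10.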 Values without a mark were called inactive. The source made the active and inactive calls.
# What was measured:
# Assay in all cases: NCI-60 one-dose screen, 48 h (100 = growth as untreated, 0 = no growth, -100 = all killed)
# Conditions in all cases: 10 µM unless noted
# HCT-15 colon = test system: HCT-15 colon
# HT29 colon = test system: HT29 colon
# SNB-75 CNS = test system: SNB-75 CNS
# SNB-19 CNS = test system: SNB-19 CNS
# U251 CNS = test system: U251 CNS
# PC-3 prostate = test system: PC-3 prostate
# SK-MEL-5 melanoma = test system: SK-MEL-5 melanoma
# UACC-62 melanoma = test system: UACC-62 melanoma
# LOX IMVI melanoma = test system: LOX IMVI melanoma
# SK-MEL-28 melanoma = test system: SK-MEL-28 melanoma
# SK-MEL-2 melanoma = test system: SK-MEL-2 melanoma
# EKVX NSCLC = test system: EKVX NSCLC
# SN12C renal = test system: SN12C renal
# UO-31 renal = test system: UO-31 renal
# TK-10 renal = test system: TK-10 renal
# ACHN renal = test system: ACHN renal
# CAKI-1 renal = test system: CAKI-1 renal
# A498 renal = test system: A498 renal
# CCRF-CEM leukemia = test system: CCRF-CEM leukemia
# MOLT-4 leukemia = test system: MOLT-4 leukemia
Compound,growth (HCT-15 colon),growth (HT29 colon),growth (SNB-75 CNS),growth (SNB-19 CNS),growth (U251 CNS),growth (PC-3 prostate),growth (SK-MEL-5 melanoma),growth (UACC-62 melanoma),growth (LOX IMVI melanoma),growth (SK-MEL-28 melanoma),growth (SK-MEL-2 melanoma),growth (EKVX NSCLC),growth (SN12C renal),growth (UO-31 renal),growth (TK-10 renal),growth (ACHN renal),growth (CAKI-1 renal),growth (A498 renal),growth (CCRF-CEM leukemia),growth (MOLT-4 leukemia)
Cc1ccc(NC(=O)c2ccc(CN3CCOCC3)c(C(F)(F)F)c2)cc1Oc1ccc(-c2[nH]nc3ncnc(N)c23)cc1,40.5%,37%,112%,95.5%,66.9%,43.4%,16.3%,19.4%,59.1%,47.8%,59.6%,65.6%,82.3%,54.6%,80%,58.2%,39.2%,87.3%,47.8%,46.3%
Cc1nc2ncc(-c3ccc4ncnc(NCc5ccccc5)c4c3)cc2[nH]1,103%,82.8%,13%,67.7%,75.4%,40.8%,82.8%,64.3%,41.3%,63.1%,74%,25.3%,32.3%,45.4%,22.6%,64.9%,19.3%,-18.2% (active),68.5%,45.2%
CC(C)(C)c1ccc(CC(=O)Nc2sc3c(c2C(N)=O)CCC(=O)C3)cc1,-19.5% (active),3.3% (active),23%,22.8%,14.9%,13.1%,-76% (active),-32.8% (active),-3.55% (active),5.18% (active),-5.02% (active),10.8%,6.98% (active),-87.5% (active),16.6%,-90.8% (active),-56.2% (active),47.7%,10.8%,–
COc1c(N2CC3CCCNC3C2)c(F)cc2c(=O)c(C(=O)N/N=C/c3ccc(F)cc3)cn(C3CC3)c12 (stereo not drawn),45.9%,45.9%,83.6%,99.5%,81.4%,76.4%,82.7%,80.2%,46.1%,81%,100%,90%,88.4%,80.7%,101%,104%,87.7%,59.9%,63.8%,63.1%
O=c1[nH]c2ccccc2cc1CSc1ccccc1Nc1nccc(-c2ccc(Cl)cc2)n1,101%,109%,71.7%,98.8%,104%,87.9%,96.6%,77.1%,96.3%,107%,113%,88.6%,94.9%,83.3%,115%,81.5%,80.6%,85.5%,101%,100%
O=C1Nc2ccccc2/C1=C/c1ccc(CO)n1-c1ccc(Cl)cc1,24%,26.7%,32.8%,66.1%,56.4%,53.5%,51.9%,33.9%,43.5%,57.7%,47.7%,63.6%,65.2%,59.2%,115%,56.1%,52.8%,35.4%,33%,26.7%
COc1cc(OC)cc(C(=O)Nc2sc3c(c2C(N)=O)CCC(=O)C3)c1,10.9%,39.6%,47.9%,25.1%,10.3%,8.96% (active),63.1%,20.4%,22.1%,48%,86.8%,89%,50.9%,67.5%,66.5%,38.6%,10.6%,82.6%,8.55% (active),–

# Source: PubChem BioAssay (NCI)
